Source: PubChem (National Center for Advancing Translational Sciences (NCATS))
IL1B secr inh = inflammasome signaling inhibition, IL-1 beta readout | AID 743279 | activity change, % at 57.5 µM | THP-1 LPS/ATP IL-1B secretion, AlphaLISA, 16 h; hits give low values | 360,000 tested, 4.7% active; in the data active = activity change below about -50%; inconclusive = mostly about -30% to -49%; note: % is set by controls: 0 for no effect and ±100 for the full control effect
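Secreted IL-1B measured by AlphaLISA bead assay after 16 h compound exposure of THP-1 cells; compounds (final up to 57.5 uM) added 1 h before LPS (250 ng/mL) and ATP (1.25 mM) stimulation; lower signal means less secretion.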
HT1080-NT tox = kills 2HG-producing HT-1080-NT fibrosarcoma cells | Potency, µM (highest dose often 46.1 µM), inactives show at the highest dose activity, negative = less viability, hits mostly cytotoxic | HT-1080-NT fibrosarcoma viability, CellTiter-Glo ATP luminescence, 48 h | 360,000 tested, 1.6% active;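 note: NT is the 2HG producing partner of a matched IDH1 knockdown line; potency is the fitted concentration of half-maximal effect; 0% = DMSO-treated cells and -100% = media-only wells without cells; nearly all actives have a fitted effect of over 55% in size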
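750 cells/well, RPMI + 5% FBS; 2 h settle, compound pin-transfer, 48 h at 37 degrees C. CellTiter-Glo 10 min RT, luminescence. Normalized to DMSO and media-only wells.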
HT1080 IDH1KD tx = HT-1080 IDH1 knockdown cell toxicity (counter line). HT-1080 IDH1 knockdown viability, ATP luminescence, 48 h. Potency, µM (titrated, usually from 46.1 µM), for the others: at the highest dose activity, negative = toxicity, hits mostly cytotoxic. 360,000 tested, 2% active. AID 686971;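 note: potency is the fitted concentration of half-maximal effect; 0% = DMSO wells and -100% = cell-free medium wells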
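Viability of IDH1-knockdown HT-1080 fibrosarcoma cells was assessed by CellTiter-Glo after 48 h at 37 °C with titrated compound; concentration-effect curves were classified by fit quality and response size.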
TGFb SMAD3 inh = TGF-b pathway inhibition | HepG2 CAGA-GFP TGF-b/SMAD3 reporter, GFP fluorescence, 18 h; TGF-beta stimulated, 500 pg/mL final | Potency, µM (titrated, usually from 46.1 µM), for inactives: at the highest dose activity, negative = inhibition, actives largely listed as inhibitors | 410,000 tested, 1.2% active; note: potency is the fitted concentration of half-maximal effect; % is set by controls: 0 for no effect and ±100 for the full control effect; nearly all actives have a fitted effect of over 65% in size
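GFP signal (ex488/em500-530) from TGF-beta-stimulated HEPG2 CAGA-GFP cells, 500 pg/mL final, 18 h at 37 degrees C in DMEM plus 1% FBS, normalized to unstimulated and DMSO-stimulated controls.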
Giardia kill = Giardia lamblia killing; 340,000 tested, 0.15% active; Giardia lamblia trophozoite viability; AID 540267; activity change, % at 7.66 µM, hits read low; in the data active = activity change below about -80%; inconclusive = between about -30% and that limit;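 note: parasites exposed to compound for two days anaerobically before the ATP read; % is set by controls: 0 for no effect and ±100 for the full control effect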
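Viability, read as ATP luminescence: trophozoites at 100 cells/well, compound added, 48 hrs anaerobic at 37 deg C, then 15-30 min room-temperature development before reading.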
HepG2 viability = counter-screen for TGF-b inhibitors: cytotoxicity in HepG2 cells; HepG2 CAGA-GFP viability, ATP luminescence, 18 h; Potency, µM (doses to about 46.1 µM), inactives show at the highest dose activity change, negative = cytotoxicity, most hits filed as cytotoxic; 410,000 tested, 0.76% active; AID 588856; note: potency is the fitted concentration of half-maximal effect
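CellTiter-Glo luminescence gave cytotoxicity after 18 hours at 37 degrees C. The cells were HepG2 CAGA-GFP in 1% FBS DMEM, stimulated with 500 pg/mL TGF-beta after compound addition. %Activity was normalised to no-cell wells (complete cell-killing) and DMSO (no toxicity), and curves were fitted and classified.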
* hit, by the source's call; i = inactive; ? = inconclusive; / = not tested or not shown; [ ] = remark or other dose. Most compounds without a hit are left out; they make up all but 6.5% or so of the library. Unless noted, calls come from the whole dose curve; as a rule, active = well fitted curve in the direction sought with a large enough effect; inconclusive = small, poorly fitted or top-dose-only effect, or another doubt; inactive = no such curve, though single readings can be large; an effect the other way counts as inactive or inconclusive.

SMILES	IL1B secr inh	HT1080-NT tox	HT1080 IDH1KD tx	TGFb SMAD3 inh	Giardia kill	HepG2 viability
O=C(O)c1ccc(N/N=C/c2ccc(-c3ccccc3Cl)o2)cc1	-24	?	23µM*	-2%	9	19%
CCc1ccc(CNCc2ccc(OCC(O)CN(C)Cc3ccccc3)cc2)nc1 (configuration not stated)	-60*	?	?	?	-10	-34%
Cc1cc(N2CCCCC2)nc2ccc(NC(=O)c3ccc(Br)o3)cc12	-66*	?	?	-17%	0	-28%
COc1cc(OC)c2c(-c3ccccc3)cc(=O)oc2c1	21	2%	1%	-1%	7	-8%
CC(=O)/C(=N\Nc1cccc(Cl)c1)Sc1cccc2cccnc12	30	6%	7%	15%	-12	25%
Cc1ccccc1OCC(=O)NC(=S)Nc1ccc2c3c(cccc13)CC2	-2	9%	-2%	0%	-1	13µM*
CC(=O)NC(c1ccc2ccccc2c1)c1ccc2cccnc2c1O (configuration not stated)	139	?	?	?	-3	-11%
Cc1cc(C)nc(NC(=O)/C=C/c2ccc(Cl)cc2Cl)c1	-53*	13%	9%	3%	-16	0%
COc1cccc(C(=O)N2CCN(Cc3ccccc3C(F)(F)F)CC2)c1	-4	-4%	-9%	11%	28	-1%
CCN(CC)S(=O)(=O)c1cccc(NC(=O)CN(C)C2CCCCC2)c1	11	-18%	-6%	2%	7	3%
CCOc1ccc(C(Nc2cccnc2)c2cc(Cl)c3cccnc3c2O)cc1 (configuration not stated)	0	-26%	15µM*	?	4	-35%
CCOc1cc(/C=N/O)cc(Br)c1OCC	-2	-4%	-9%	-7%	0	-23%
COc1ccc2c(-c3ccccc3)cc(SCC(=O)NC3CCS(=O)(=O)C3)nc2c1 (configuration not stated)	-82*	?	?	?	2	-1%
O=[N+]([O-])c1cccn2cc(-c3ccc(Br)cc3)nc12	0	-1%	-7%	3%	-99*	-18%
CC(=O)N1CCN(CC(=O)Nc2ccc(C)c(S(=O)(=O)N(C)C)c2)CC1	-13	23%	19%	-2%	-18	-4%
Nc1nc(CCl)nc(N(c2ccccc2)c2ccccc2)n1	-102*	?	2.9µM*	?	6	-47%
Cc1ccc(-n2nc3c(N4CCC(C(=O)NCc5cccc(F)c5)CC4)nnc(C)c3c2C)cc1	?	?	?	16µM*	?	-95%
CC(=NNC(=S)N1CC2CCC(CC2)C1)c1cnccn1	-107*	?	?	3.2µM*	0	-49%
C1=C(CCNCC2CC2)CCCC1	1	1%	2%	-1%	-21	-14%
CCOC(=O)C(Cc1c[nH]c2ccccc12)NC(=O)COc1ccc(Cl)cc1 (configuration not stated)	/	/	/	?	/	-94%
CCc1ccccc1NC(=O)CN(c1ccc(OC)cc1OC)S(=O)(=O)c1ccccc1	-9	0%	-14%	-13%	-4	-24%
Cc1ccc2oc(C(=O)NCc3ncc(C)[nH]3)c(C)c2c1	-10	18µM*	16µM*	0%	-14	-16%
CCOC(=O)COc1ccc2ccccc2c1/C=C/[N+](=O)[O-]	-92*	7.3µM*	4.1µM*	5µM*	2	5.6µM*
CCCSC(=S)c1c(C)[nH]n(-c2ccccc2)c1=O	-10	?	13µM*	0%	4	-57%
NC(=O)N/N=C/C=C/c1ccc(F)cc1	/	20%	19%	0%	3	-14%
SMILES	IL1B secr inh	HT1080-NT tox	HT1080 IDH1KD tx	TGFb SMAD3 inh	Giardia kill	HepG2 viability
CCN1CCN(CC(=O)c2c(C)n(C)c3ccc(OC)cc23)CC1	5	-3%	7%	6%	-19	7%
CN(CC(O)COc1ccc2ccccc2c1)C1CCCCC1 (configuration not stated)	-82*	?	?	-8%	1	-6%
COc1cc2c(NC3CCN(C)CC3)nc(N3CCCN(C)CC3)nc2cc1OCCCN1CCCCC1	/	/	/	?	/	8%
OCn1c2ccccc2c2ccccc21	0	-4%	-3%	28%	-20	-23%
COc1cccc(NC(=O)CSc2nc3ccc(NC(=O)c4cccs4)cc3s2)c1	/	/	/	-10%	/	-18%
CC1(C)CC(=O)C2=C(C1)OC1=C(C(=O)CC(C)(C)C1)C2c1ccc(O)c([N+](=O)[O-])c1	3	1%	4%	-2%	29	3%
CCOC(=O)C1=C(NC(=S)NC(=O)c2ccccc2)c2ccccc2CC1C(C)C (configuration not stated)	-19	?	?	-3%	-2	-19%
CCOc1ccc(C(=O)O/N=C(\N)c2ccccn2)cc1	-9	?	-17%	7%	-13	-64%
CC1(C)CC(N2CCN(Cc3ccccc3)CC2)=CC(=[N+]2CCCCC2)C1	-51*	-27%	?	?	4	-41%
CNc1nc(OCC#N)nc(N2CCCCC2)n1	-10	1%	15%	2%	-15	-5%
COc1ccc(C)cc1S(=O)(=O)N1CCN(C(=O)c2ncoc2-c2ccc(C)cc2)CC1	-53*	-13%	-15%	-11%	7	-9%
CC1(C)Cc2nc3sc4c(SCC(=O)NCc5ccco5)ncnc4c3cc2CO1	0	?	2.6µM*	0%	-10	-2%
CC(C)(C)CC(=O)Nc1nnc(C(F)(F)F)s1	18	-14%	-14%	-1%	-3	-17%
CN(C)CCN(Cc1ccccc1)C(c1cc2ccccc2o1)c1nnnn1C(C)(C)C (configuration not stated)	-54*	?	?	/	/	/
COc1ccc(CNC(=O)C/C(C)=N/NC(=O)c2ccc(OC)cc2OC)cc1	-55*	-5%	3%	-3%	26	-29%
c1ccc(-n2nnnc2-c2cccc3ccccc23)cc1	30	5.8µM*	8.2µM*	-29%	18	-18%
CCc1ccc(N(CC(=O)NCc2ccco2)C(=O)CCC(=O)Nc2nccs2)cc1	-1	-8%	-4%	5%	6	1%
COc1cc(OC)c2c(c1)C(=O)OC2OC (configuration not stated)	19	-3%	12%	8%	14	10%
Cc1ccc(-n2ncc3c(NCC(C)C)ncnc32)c(C)c1	/	/	/	5%	/	3%
